“And” between values parts separate entries of the source, which are not always exact repeats. Equal entries are not always repeated. Results filed as inconclusive are left out. The source made the active and inactive calls. Unless noted, calls follow the shape of the dose curve; as a rule, active = well fitted curve in the direction sought with a large enough effect in the repeat runs; inconclusive = weak or mixed curves; inactive = no such curve, though single readings can be large; an effect the other way counts as inactive or inconclusive.

Experiment [1] is described as follows: qHTS assay for small molecule agonists of the p53 signaling pathway (AID 651631; calls by dose curve; also: nearly all actives have a fitted effect of over 15% in size). The method in brief:
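Fluorescence intensity from cleaved LiveBLAzer B/G substrate (2 h, room temperature) served as the signal. Beforehand, HCT-116 reporter cells bearing p53 response elements were treated 16 h at 37 °C with DMSO-dissolved compounds.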
Background: Quantitative high-throughput screening tests each substance at several concentrations.

Experiment [2] in a line: qHTS assay for small molecules that induce genotoxicity in human embryonic kidney cells expressing luciferase-tagged ATAD5 (AID 651632). Also: nearly all actives have a fitted effect of over 15% in size. The method in brief: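 Luminescent reporter readout, HEK293T ATAD5-luc line: 16 hr drug exposure (37C, 5% CO2) followed by Amplite, 30 min RT.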
Experiment [3] can be described thus: qHTS assay for small molecule agonists of the p53 signaling pathway - cell viability (AID 651633; calls by dose curve;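 also: p53RE-bla HCT reporter cells with a stable beta-lactamase p53 reporter; nearly all actives have a fitted effect of over 30% in size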). The method in brief: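 p53RE-bla cells, seeded at 4,000 per well and rested 5 h at 37 C/5% CO2, received compounds in DMSO for 16 h at 37 C. CellTiter-Glo was then added, and luminescence was read after 30 min at room temperature to gauge cytotoxicity.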
A short description of experiment [4]: qHTS assay for small molecule disruptors of the mitochondrial membrane potential - cell viability (AID 720634; calls by dose curve;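 also: human HepG2 liver cancer cells; nearly all actives have a fitted effect of over 20% in size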). The method in brief:
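HepG2, 1 hr compound, 37 C. ATP luminescence via CellTiter-Glo, 30 min RT, same well as m-MPI.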

Experiment [5] is described as follows: qHTS assay to test for compound auto fluorescence at 590 nm (red) in HepG2 cells (AID 720674). The method in brief:
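Rose Bengal sodium served as the red fluorophore standard. HepG2 monolayers (overnight attachment, MEM with 10% FBS) were exposed to test compounds for 1 hr at 37 C and read at Ex 540/Em 590 nm.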

A short description of experiment [6]: qHTS assay to test for compound auto fluorescence at 535 nm (green) in HepG2 cells (AID 720675).
Experiment [7] is described as follows: qHTS assay to test for compound auto fluorescence at 590 nm (red) in HEK293 cells (AID 720679). The method in brief: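 HEK293 cells (2,000/well, 10% dialyzed FBS) attached 4-5 hr, then dosed with compound or DMSO and incubated overnight at 37C, 5% CO2. Red fluorescence read at 540/590 nm, Rose Bengal sodium as reference fluorophore.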
Experiment [8] is described as follows: qHTS assay to test for compound auto fluorescence at 535 nm (green) in HEK293 cells (AID 720680).
Experiment [9] can be described thus: qHTS assay to test for compound auto fluorescence at 460 nm (blue) in HEK293 cell free culture (AID 720681). The method in brief:
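Test compounds were pinned into cell-free culture medium (DMEM with 10% FBS) and fluorescence was read directly at Ex/Em 405/460 nm. Signals were expressed as fluorescence equivalents of triamterene, with DMSO vehicle as control.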

A short description of experiment [10]: qHTS assay to test for compound auto fluorescence at 535 nm (green) in HEK293 cell free culture (AID 720682). The method in brief:
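Intrinsic compound fluorescence is measured in culture medium containing 10% FBS, with excitation at 485 nm and detection at 535 nm, referenced to fluorescein.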

Experiment [11] is described as follows: qHTS assay to test for compound auto fluorescence at 590 nm (red) in HEK293 cell free culture (AID 720683). The method in brief:
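Tox21 10K library compounds were pinned into cell-free DMEM with 10% FBS and fluorescence was read at excitation 540 nm. Activity is expressed as Rose Bengal sodium equivalency.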

Experiment [12] can be described thus: qHTS assay to test for compound auto fluorescence at 590 nm (red) in HepG2 cell free culture (AID 720684). The method in brief:
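Red fluorescence (540 nm excitation, 590 nm emission) was measured after compound transfer into cell-free MEM supplemented with 10% FBS. Values are equivalencies against Rose Bengal sodium.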

Experiment [13] is described as follows: qHTS assay to test for compound auto fluorescence at 535 nm (green) in HepG2 cell free culture (AID 720686).
The nature of experiment [14]: qHTS assay to test for compound auto fluorescence at 460 nm (blue) in HepG2 cells (AID 720687). The method in brief: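 Cells (2,000/well in MEM with 10% FBS) attached overnight at 37 C, then were exposed to compound or DMSO for 1 hr at 37 C, 5% CO2. Fluorescence read at Ex/Em 405/460 nm, expressed as triamterene-equivalent signal.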
In experiment [15] the target is Glucocorticoid receptor (Homo sapiens) (UniProt P04150). Kind of experiment: qHTS assay to identify small molecule agonists of the glucocorticoid receptor (GR) signaling pathway (AID 720691; active = well fitted activation curve with a large enough effect in the signal ratio in the repeat runs, not every such curve was filed as active; the % refers to the signal ratio). To be noted: GR-bla HeLa, beta-lactamase reporter ratio, 18 h; activation: at 62.4 µM (top of the series). The method in brief:
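qHTS in GR-bla HeLa cells: 4 h settling at 37 C/5% CO2, 18 h compound incubation at 37 C, 2 h LiveBLAzer B/G FRET substrate at room temperature, fluorescence intensity measured.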

A short description of experiment [16]: qHTS assay for small molecules that induce genotoxicity in human embryonic kidney cells expressing luciferase-tagged ATAD5 - cell viability (AID 651634; calls by dose curve; also: nearly all actives have a fitted effect of over 25% in size). The method in brief:
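Viability read: CellTiter-Fluor fluorescence, 30 min at 37C. Cells: HEK293T, luciferase-tagged ATAD5. Exposure: 15.5 hr, 37C, 5% CO2, compound or DMSO vehicle.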

A short description of experiment [17]: qHTS assay to test for compound auto fluorescence at 460 nm (blue) in HEK293 cells (AID 720678). The method in brief:
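HEK293 cells (2,000/well, medium with 10% dialyzed FBS) attached 4-5 hr, then exposed to compound overnight at 37C, 5% CO2. Blue fluorescence read at 405/460 nm, with triamterene as reference fluorophore.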

Experiment [18] is described as follows: qHTS assay for small molecule disruptors of the mitochondrial membrane potential (AID 720635). Also: potency is read from the fitted curve at half-maximal effect. The method in brief:
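HepG2 cells (2,000/well) attached overnight at 37C, then took compound for 1 hr at 37C, 5% CO2. Mito-MPS dye was added for 30 min; fluorescence was read at 490/535 nm (monomers) and 540/590 nm (aggregates).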

A short description of experiment [19]: qHTS assay to test for compound auto fluorescence at 460 nm (blue) in HepG2 cell free culture (AID 720685). The method in brief:
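Compound (23 nL) or DMSO pinned into cell-free MEM with 10% FBS; blue fluorescence read at 405/460 nm excitation/emission, expressed as auto-fluorescence equivalency to triamterene.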

Experiment [20] concerns the target Glucocorticoid receptor (Homo sapiens) (UniProt P04150). Put plainly: qHTS assay to identify small molecule antagonists of the glucocorticoid receptor (GR) signaling pathway (AID 720692; active = well fitted inhibition curve with a large enough effect in the signal ratio in the repeat runs, not every such curve was filed as active; the % refers to the signal ratio). The method in brief:
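Inhibition of glucocorticoid signalling is measured in HeLa cells with a GRE-controlled beta-lactamase reporter; cells are co-treated with compound and 5 nM dexamethasone (final) for 18 h before FRET substrate readout.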

Sequence of Glucocorticoid receptor (Homo sapiens) (P04150 whole entry, looked up): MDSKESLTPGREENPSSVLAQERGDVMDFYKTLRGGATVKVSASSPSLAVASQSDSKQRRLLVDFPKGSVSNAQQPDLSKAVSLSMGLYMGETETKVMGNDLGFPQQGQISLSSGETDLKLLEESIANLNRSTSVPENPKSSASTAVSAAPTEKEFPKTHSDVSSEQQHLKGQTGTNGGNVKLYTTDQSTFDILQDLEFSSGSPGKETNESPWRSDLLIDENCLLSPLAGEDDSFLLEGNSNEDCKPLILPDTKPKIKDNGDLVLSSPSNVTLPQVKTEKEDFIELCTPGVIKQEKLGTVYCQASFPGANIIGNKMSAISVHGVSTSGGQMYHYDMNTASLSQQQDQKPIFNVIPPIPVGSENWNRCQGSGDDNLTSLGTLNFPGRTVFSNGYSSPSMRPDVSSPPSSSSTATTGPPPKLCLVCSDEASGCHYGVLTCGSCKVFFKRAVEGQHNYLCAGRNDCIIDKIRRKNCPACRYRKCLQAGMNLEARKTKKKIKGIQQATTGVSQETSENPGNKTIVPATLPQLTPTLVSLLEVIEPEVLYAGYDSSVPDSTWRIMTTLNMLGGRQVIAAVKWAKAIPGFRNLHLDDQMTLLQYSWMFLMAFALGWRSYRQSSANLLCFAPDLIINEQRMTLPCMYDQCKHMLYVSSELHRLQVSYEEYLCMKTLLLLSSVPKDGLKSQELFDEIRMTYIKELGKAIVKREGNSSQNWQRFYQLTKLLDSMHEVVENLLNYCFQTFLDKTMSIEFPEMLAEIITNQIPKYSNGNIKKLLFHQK

Regarding `COc1cc(Cc2cnc(N)nc2N)cc(OC)c1OC`, the Potency entry in experiment [1], in [3], in experiment [4] and in [15] was “inactive” throughout. In addition, the call in experiment [2], in experiment [5], in experiment [6], in experiment [7], in experiment [8] and in experiment [9] was inactive. The outcome in experiment [10], in experiment [11], in experiment [12], in experiment [13] and in experiment [14] was inactive.

In the case of `Cc1cc(C)c(C)cc1C`, the Potency entry in experiment [1], in experiment [3] and in experiment [16] was “inactive” throughout. Further, the result in experiment [2], in [5], in experiment [6], in [17], in experiment [7] and in experiment [8] was inactive. Further, the result in experiment [9], in experiment [10], in experiment [11], in experiment [12] and in experiment [13] was inactive.

As for `O=C(O)c1ccc2c(c1)C(=O)OC2=O`, the Potency result in experiment [1], in [3], in experiment [4], in experiment [18] and in experiment [15] was “inactive” throughout. In addition, the result in experiment [2], in experiment [5], in [6], in experiment [17], in [8] and in experiment [9] was inactive. The molecule was called inactive in experiment [10], in [11], in [12], in experiment [19], in experiment [13] and in experiment [14].

Turning to `O=C(OCCOCCOC(=O)c1ccccc1)c1ccccc1`, the Potency entry in experiment [1], in [3], in experiment [4], in [18] and in experiment [15] was “inactive” in each case. The result in [2], in experiment [5], in [6], in experiment [17], in experiment [7] and in experiment [8] was inactive. Besides, the molecule was classed as inactive in experiment [9], in experiment [10], in [11], in [12] and in experiment [13].

With `O=C(O)c1cc(O)c(O)c(O)c1`, the Potency entry in experiment [1], in experiment [3], in experiment [4], in experiment [18] and in [15] was “inactive” in each case. In addition, the molecule was classed as inactive in experiment [2], in [5], in [6], in [17], in experiment [7] and in [8]. Moreover, the call in experiment [9], in [10], in [11], in experiment [12], in [19] and in experiment [13] was inactive. For the same molecule, the outcome in experiment [14] was inactive.

Regarding `Oc1cccc2ccccc12`, the Potency entry in [1], in experiment [3], in experiment [16] and in experiment [15] was “inactive” in each case. Besides, the molecule was classed as inactive in experiment [2], in experiment [5], in experiment [6], in [17], in experiment [7] and in [8]. For the same molecule, the molecule was classed as inactive in experiment [9], in experiment [10], in experiment [11], in [12], in experiment [19] and in experiment [13]. In addition, the call in experiment [14] was inactive. In addition, the Potency in [18] was 28 µM (active) and 19.3 µM (active).

For the molecule `OCCOCCOCCO`, the Potency result in experiment [1], in experiment [3], in [4], in experiment [18] and in experiment [15] was “inactive” throughout. Moreover, the outcome in experiment [2], in [5], in experiment [6], in [17], in experiment [8] and in experiment [9] was inactive. Also, the molecule was called inactive in experiment [10], in experiment [11], in [12], in [19], in [13] and in [14].

On to `O=C=NCCCCCCN=C=O`, for which the Potency result in [1], in experiment [3], in experiment [4] and in experiment [18] was “inactive” in each case. Moreover, the call in [2], in experiment [5], in [6], in experiment [7], in [8] and in experiment [9] was inactive. Further, the molecule was classed as inactive in experiment [10], in [11], in [12], in [19] and in experiment [13].

As for `O=C(O)CC(C(=O)O)C(CC(=O)O)C(=O)O` (stereo unspecified), the Potency result in experiment [1], in [3], in experiment [4], in experiment [15] and in experiment [20] was “inactive” throughout. Further, the molecule was classed as inactive in experiment [2], in experiment [5], in experiment [6], in experiment [7], in [8] and in experiment [9]. The molecule was called inactive in [10], in experiment [11], in [12], in experiment [13] and in [14].

Values taken from PubChem BioAssay (Tox21).
